# Results published in article PMC7819943, “Rice protein-binding microarrays: a tool to detect cis-acting elements near promoter regions in rice”.
# The full ranking holds about 68,000 sequences; the median of “fluorescence intensity (a.u.)” is about 9,100, and the highest 2% start at about 16,000. The sample holds the highest values, similar sequences and a random draw of the others, so the mix is not that of the screen.
# Target: OsWRKY34 (Oryza sativa, UniProt Q0JBA9 1-250)
# Assay: protein-binding microarray (RPBM); PBS, 2% BSA, 51.3 ng/ul salmon testes DNA, 50 uM zinc acetate, 200 nM TF, 25 C, 1 h; high values mean tight binding
# Settings: protein: recombinant; tags: N-terminal polyhistidine and DsRed monomer fusion (pET32a); label: CyDye5-dUTP incorporated in the synthesized complementary strand; 3' TTTTT single-stranded linker to array surface; dsDNA, one strand shown
# In short: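 Using Ni–NTA, transcription factors fused N-terminally to polyhistidine and DsRed were purified after expression in E. coli BL21-CodonPlus. These were incubated at 200 nM with a blocked, double-stranded custom Agilent array for 1 h at 25 °C in a buffer containing 50 µM zinc acetate, and the array was washed. The binding signal is per-feature fluorescence intensity (arbitrary units) on an Axon 4000B scanner.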
# OsWRKY34, sequence (Q0JBA9 entry or part of it): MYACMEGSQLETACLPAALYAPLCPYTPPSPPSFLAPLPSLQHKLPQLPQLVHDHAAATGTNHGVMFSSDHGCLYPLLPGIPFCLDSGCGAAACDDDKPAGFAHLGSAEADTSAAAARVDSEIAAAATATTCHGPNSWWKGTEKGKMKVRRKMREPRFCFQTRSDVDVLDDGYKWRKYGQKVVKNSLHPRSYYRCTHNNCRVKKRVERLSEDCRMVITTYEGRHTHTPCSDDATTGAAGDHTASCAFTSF
row,Sequence,binding signal
1,GCCTTTGTCGGTCATGTTCCCATCGCTTTAGTTCTTCTCACGGAGTCACCTAGTGCAG,15000 fluorescence intensity (a.u.)
2,GAATTTTGCTTTGGTTCAACCTTTTTTCTCTTCTTTCTCTCGGAGTCACCTAGTGCAG,9740 fluorescence intensity (a.u.)
3,ACTGCTGTCTCCGCGTTACTCTACGCATGCATGCATGTATCGGAGTCACCTAGTGCAG,10000 fluorescence intensity (a.u.)
4,CCGCCATCGCCGCCGCCATCCGTTGACCATGGCTTCAGCCCGGAGTCACCTAGTGCAG,18900 fluorescence intensity (a.u.)
5,GGAGGGCGGGCTGTTATATTCTTCACACCTTGCATGTAAGCGGAGTCACCTAGTGCAG,18700 fluorescence intensity (a.u.)
6,CCAGTGGTGGAGTGGAGTGGTGGTGGGGAGACGTGAGGAGCGGAGTCACCTAGTGCAG,8630 fluorescence intensity (a.u.)
7,TATAGGTCCCACGCTATCTCAGTCGCCACATCAGCTAAAACGGAGTCACCTAGTGCAG,8690 fluorescence intensity (a.u.)
8,CAGTAACAATCACTCATTCTCAGTATCTGCTACTCCTCTACGGAGTCACCTAGTGCAG,8710 fluorescence intensity (a.u.)
9,AAGGGTGGGCGTGATGGAGTTTGGATGGGCCCTGCGACGGCGGAGTCACCTAGTGCAG,9160 fluorescence intensity (a.u.)
10,ACTGTTTATAGGGTAGGGGTAAGGTTGTGTTCATATAGGTCGGAGTCACCTAGTGCAG,11700 fluorescence intensity (a.u.)
11,TTAATGTATGACACTGTTGACTTTTTTTCCAACGTTTGACCGGAGTCACCTAGTGCAG,21900 fluorescence intensity (a.u.)
12,TTTTGCTTTGGTTGGTTTGCTCGTTTTTTTTTTCTTTTCTCGGAGTCACCTAGTGCAG,19600 fluorescence intensity (a.u.)
13,TACTTGGTGCAGTGTTGAGCCTTGTTTTACAATAAATTTTCGGAGTCACCTAGTGCAG,8100 fluorescence intensity (a.u.)
14,TCGGCCCGAGCGGTGGCGGTGGCGGTGGCGGAGGAGGAGGCGGAGTCACCTAGTGCAG,10100 fluorescence intensity (a.u.)
15,TTTGACGCTGTTGACTTTTTTTAACATGTTTGACTGTTCGCGGAGTCACCTAGTGCAG,32700 fluorescence intensity (a.u.)
16,GGTTTGGGTTCCTCTCTCGTCTCGTCTGTTTTGTTTTCCCCGGAGTCACCTAGTGCAG,21900 fluorescence intensity (a.u.)
17,GAAGCTTCCTCGTCGTCCTTTGTTGGGTTGGGTTGGGTTGCGGAGTCACCTAGTGCAG,21000 fluorescence intensity (a.u.)
18,GCTGACTTCATCTTCATTTTAATATATCTCAAACACCACGCGGAGTCACCTAGTGCAG,10200 fluorescence intensity (a.u.)
19,ATCTGATTTTTATTTTCAGCATATGCATCGTTTTCATGTTCGGAGTCACCTAGTGCAG,10200 fluorescence intensity (a.u.)
20,TTGGCGGTGGAGGCGGTGGTGGCTTTGGAGGAGACGGTGGCGGAGTCACCTAGTGCAG,8650 fluorescence intensity (a.u.)
21,TTTCTTCGTCCTCTTGGTTTCCCTTTCAATTCATTCATTTCGGAGTCACCTAGTGCAG,8460 fluorescence intensity (a.u.)

row,Sequence,binding signal
1,TTCAAATTGTTGCTGCTCTGTGCTAGCCTTTTCATATTGACGGAGTCACCTAGTGCAG,9110 fluorescence intensity (a.u.)
2,CGTGGGTAATTTGGTTCCTCTTCTTTTTTTGGCTTCCTTTCGGAGTCACCTAGTGCAG,8440 fluorescence intensity (a.u.)
3,GCGCGGCGGCGGTGGGGTGGTAGTGGTGGTGGGTGGAATGCGGAGTCACCTAGTGCAG,13500 fluorescence intensity (a.u.)
4,GGGTGAGTGTGTGTTGTGCGTTGTGAGTGTGTATGTGTTTCGGAGTCACCTAGTGCAG,17200 fluorescence intensity (a.u.)
5,TAGCTTAATATTTTTTTTCTCGCTAGCTTTATTTAAAATGCGGAGTCACCTAGTGCAG,8170 fluorescence intensity (a.u.)
6,GTGCGAGCTGCGCCCGTGTGATGTGGGCGGGTGGGTGTTCCGGAGTCACCTAGTGCAG,16900 fluorescence intensity (a.u.)
7,GGTCTATGTCTCTCTGATTATTTCTTTTACTAATTGTTTGCGGAGTCACCTAGTGCAG,9060 fluorescence intensity (a.u.)
8,ACAATGTGACCCTATGTACAATTTACTCATATATTTTTATCGGAGTCACCTAGTGCAG,9570 fluorescence intensity (a.u.)
9,CAATCCATCAAACATGCAGTCAAGGTGTATTATTCAGTATCGGAGTCACCTAGTGCAG,9880 fluorescence intensity (a.u.)
10,AGTGTTAGTTGACTGTTAGTCAAAGGTTAGTTTTTTTCGTCGGAGTCACCTAGTGCAG,9180 fluorescence intensity (a.u.)
11,GCCTGGTTTTATAAGTTGTGGGATGGGTTATATCTAGTATCGGAGTCACCTAGTGCAG,28800 fluorescence intensity (a.u.)
12,ACCGAAAGTTCAATTTGGTCCTTTACATTTTATTTTGTCCCGGAGTCACCTAGTGCAG,8240 fluorescence intensity (a.u.)
13,GCCCGTCTTCGTCCAGTTCCTGATCAGGTATGGTCCTTCTCGGAGTCACCTAGTGCAG,8060 fluorescence intensity (a.u.)
14,TGTGGATGGCGTGGATAAGTTGACAGTTGAAAATACAAAACGGAGTCACCTAGTGCAG,9130 fluorescence intensity (a.u.)
15,TTCTTTTCGCTAGTGATGTCTAGCGTTTCTTTTGACAAATCGGAGTCACCTAGTGCAG,8560 fluorescence intensity (a.u.)
16,GGGGAGGCGGGTGGGGTTGAGGAGGTCGGTGGCCTCGGCGCGGAGTCACCTAGTGCAG,12300 fluorescence intensity (a.u.)
17,ACGGGGCGCATTTATTCATCCCCACCTTTGTTCATCAGTTCGGAGTCACCTAGTGCAG,11600 fluorescence intensity (a.u.)
18,AAACCTCGCATGCCAATAGTTGGGAACGCCGGGGCGGGGTCGGAGTCACCTAGTGCAG,9340 fluorescence intensity (a.u.)
19,TACTGCCGTCGCCGTCGCCCCACGTTTCCTTCTCCAGTTTCGGAGTCACCTAGTGCAG,8300 fluorescence intensity (a.u.)
20,GAGACTAATTCCGACCTTGACCAAACCAAACCCTACCAAACGGAGTCACCTAGTGCAG,9200 fluorescence intensity (a.u.)
21,ACCTCTTCCTCGACGCCGCCGCCGACCACCACCCCGCCGGCGGAGTCACCTAGTGCAG,8670 fluorescence intensity (a.u.)
